In PubChem BioAssay (NCI):
The panel holds about 79,000 compounds, 15% with a hit somewhere; the sample as a whole holds those more often. A number with no mark means an inactive call. Active and inactive are the calls of the source. Rule as the data show it: active = growth inhibition above about 70%; inactive = the rest.

Columns and labels:
[1] = NCI Yeast Anticancer Drug Screen. Data for the rad50 strain (AID 155);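 also: 0% = growth of vehicle-only cultures of the same strain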; details: S. cerevisiae rad50 strain growth inhibition; at 50.0 µM; stronger effect = higher value
In short: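 Yeast carrying a defined DNA repair defect were exposed to test compounds, and growth was compared with vehicle-treated controls to give percent inhibition.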

[2] = NCI Yeast Anticancer Drug Screen. Data for the mec2-1 strain (AID 157); details: S. cerevisiae mec2-1 strain, at 50.0 µM, stronger effect = higher value
In short: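 Test agents were screened against the mec2-1 yeast strain, with defined DNA repair or cell cycle alteration. Growth was scored as inhibition against vehicle-only controls.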

[3] = NCI Yeast Anticancer Drug Screen. Data for the sgs1 mgt1 strain (AID 161);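 also: 0% = growth of cultures given vehicle only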; details: S. cerevisiae sgs1 mgt1 strain, at 50.0 µM, stronger effect = higher value
In short: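 Genetically altered yeast, compound exposure, growth inhibition relative to vehicle.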

[4] = NCI Yeast Anticancer Drug Screen. Data for the cln2 rad14 strain (AID 165);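 also: 0% = growth equal to vehicle treated cultures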; details: S. cerevisiae cln2 rad14 strain, at 50.0 µM, stronger effect = higher value
In short: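 Growth of compound-exposed yeast (cln2 rad14 genotype) measured and expressed as inhibition relative to vehicle.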

[5] = NCI Yeast Anticancer Drug Screen. Data for the bub3 strain (AID 167); details: S. cerevisiae bub3 mutant strain, at 50.0 µM, stronger effect = higher value
In short: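 Compounds were applied to a genetically altered yeast strain carrying a cell-cycle control defect. Growth inhibition was scored against vehicle-treated controls.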

[6] = NCI Yeast Anticancer Drug Screen. Data for the mlh1 rad18 strain (AID 175); details: S. cerevisiae mlh1 rad18 strain growth inhibition; at 50.0 µM; stronger effect = higher value
In short: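 In this whole-cell yeast screen, a strain with altered DNA damage repair is challenged with compound, and its growth is measured against matched vehicle-treated controls.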

| SMILES | growth inhibition [1] | growth inhibition [2] | growth inhibition [3] | growth inhibition [4] | growth inhibition [5] | growth inhibition [6] |
| --- | --- | --- | --- | --- | --- | --- |
| CN(C(=O)CCCO)c1cc([N+](=O)[O-])ccc1OCc1ccccc1 | 7.6% | 2.8% | -1.2% | -0.8% | 0.7% | -0.75% |
| CCC/C(=N/NC(N)=O)C1=CCCCC1 | 0.45% | -5.45% | -2.6% | -28.4% | -18.9% | 3.4% |
| O=[N+]([O-])c1ccc(N=Cc2ccc(O)cc2)cc1 | -17.9% | -19.2% | -30.2% | -27.3% | -4.35% | -67.2% |
| O=c1[nH]nc(-c2ccccc2)n1/N=C/c1ccncc1 | 21.7% | 16.4% | 15.4% | 10.2% | 17.6% | 22.7% |
| CC(=S)NC(O)C(=O)c1ccccc1 (configuration not stated) | 9.85% | 12.8% | 45% | 8.6% | 45.2% | 6.45% |
| NNc1ccc([N+](=O)[O-])c2[nH][nH]c(=O)c12 | 8% | 6.5% | 27.1% | 11.2% | 31.9% | 11.4% |
| Cn1c(=O)c2c(no[n+]2[O-])c2ccccc21 | 18.1% | 15.7% | 8.05% | 14.1% | 21.1% | 22.4% |
| NNC(=O)C(O)C(O)C(=O)NN (configuration not stated) | 8.5% | -6.8% | -20.2% | 46.6% | -8.05% | -8.1% |
| O=C1c2ccccc2C(=O)c2c(O)cc([N+](=O)[O-])cc21 | 18.2% | 3.05% | 11.7% | 6.05% | 14.2% | -1.5% |
| CC(=O)OC1=CC(=O)N(C(=O)c2ccccc2)C1 | -2.8% | -5.95% | -18.6% | -12.2% | 3.2% | -6.55% |
| NC(=O)NC(=O)c1ccccc1 | -10.4% | -15.2% | -10.2% | -9.25% | 3.55% | -7.55% |
| CC(=O)c1cc(C)c(O)c(C)c1 | -4.25% | -8.8% | 0.05% | -4.05% | -6.75% | -5.55% |
| Cc1c(-c2ccc(N)cc2)c(=O)oc2cc(O)ccc12 | -8.65% | -11.1% | -2.2% | 33% | 8.1% | 8.55% |
| C[N+](C)(C)/N=C1\CC2CCC1C2 (configuration not stated) | 18.3% | -4.5% | -5.55% | 4.75% | 1.9% | 23.1% |
| CC(=Nc1ccc(Cl)cc1)c1ccncc1 | -31.9% | -14.5% | -14.8% | -6.4% | 1.3% | -1.8% |
| N=C(N)SCCC(=O)O | -29.4% | -21.1% | -39.7% | -69.6% | 17.4% | -56.6% |
| CC1=NNC(c2ccco2)C1 (configuration not stated) | 10.2% | 5.6% | 12.8% | 18.1% | 11.9% | 5.7% |
| CC(C)O[Si](OC(C)C)(OC(C)C)OC(C)C | 13.2% | -16.1% | -8.7% | -3.25% | 9.9% | 2.6% |
| Clc1ccc(-c2nc3ccccc3cc2N2CCOCC2)cc1 | 70.5% (active) | 52% | 47.9% | 49.7% | 39.5% | 82.5% (active) |
| Cc1ccc(NC(=O)c2cc3cc(N=Nc4ccc(Br)cc4)ccc3oc2=O)cc1 | 16% | 28.1% | 12.4% | 23.1% | 3.05% | 15.8% |
| Cc1cc(N=Nc2ccc(C(=O)O)cc2)c(N)cc1N | -34.5% | -5.55% | -7.1% | -21.4% | 9.7% | -7.5% |

| SMILES | growth inhibition [1] | growth inhibition [2] | growth inhibition [3] | growth inhibition [4] | growth inhibition [5] | growth inhibition [6] |
| --- | --- | --- | --- | --- | --- | --- |
| COC(=O)C12CC3CC(CC(C(=O)O)(C3)C1)C2 | -10.2% | -7.95% | -4.8% | -3.2% | -1.65% | -14.8% |
| COc1cc(CC2c3cccc(Oc4ccc(C)cc4)c3CCN2C)ccc1Oc1ccc(C)cc1 (configuration not stated) | 98% (active) | 98.2% (active) | 98.7% (active) | 96.5% (active) | 97.4% (active) | 98% (active) |
| CC(=O)[CH-]C(=O)c1ccccc1.CC(=O)[CH-]C(=O)c1ccccc1.CCCCCCCCCCCCCCCCCC(=O)[O-].CCCCCCCCCCCCCCCCCC(=O)[O-].[Ti+4] | 11.2% | -11.2% | -6.55% | -9.7% | 2% | -0.45% |
| O=C1CCCC(=O)C1=Cc1c[nH]c2ccccc12 | 4.3% | 2% | -4.35% | -43% | -16.1% | 15.1% |
| O=C(O)/C=C/C(=O)Nc1ncn[nH]1 | -3.55% | -24.7% | -22.9% | 3.2% | -34.9% | -5.4% |
| Cn1c2c(cc(-c3ccccc3)c1=O)COc1ccccc1-2 | 31.1% | -13.9% | 26.2% | 2.45% | 23.7% | 24.1% |
| COC(=O)C(CC(=O)Nc1ccc(Cl)c(Cl)c1)C(=O)C(=O)Nc1ccc(Cl)c(Cl)c1 (configuration not stated) | -36.2% | -15.6% | -34% | 6.6% | -3.25% | -10.7% |
| CCC1CCC(=O)NC1=O (configuration not stated) | -10.3% | -1.15% | 11.7% | -7.75% | -9.6% | 1.5% |
| C1C[S][Ge]2([S]CCS1)[S]CCSCC[S]2 | -10.4% | -30.5% | -16.6% | -15.5% | -30.6% | -14.8% |
| Clc1ccccc1-c1c2ccccc2cc2ccc3ccccc3c12 | -6.75% | -11.6% | -3.85% | -39.5% | 18.9% | -12.4% |
| [O-][N+](=Nc1ccccc1Cl)c1ccccc1Cl | 44% | 16% | 62.7% | 4.15% | 28.2% | 31.2% |
| O=C(O)c1ccc(O)c2ccccc12 | -21.9% | -21.2% | -15.4% | -24.7% | -13.1% | -21.9% |
| CC(C)(C)OC(=O)N(CCNS(=O)(=O)c1cccc2cnccc12)CCC(=O)ON1C(=O)CCC1=O | 4.7% | -0.2% | 17.8% | 14.7% | 23.3% | 6.35% |
| CC(=O)OCCOCNC(=S)NCc1ccco1 | 11.2% | -7.25% | -40% | 9.3% | 5.85% | -10.3% |
| O=C(O)c1cc([N+](=O)[O-])ccc1Oc1cccc([N+](=O)[O-])c1 | -30.9% | -1.2% | 1.2% | 27% | 2.95% | -8.25% |
| O=C(Nc1cc(Cl)c(I)c(Cl)c1)C(F)(F)F | 96.6% (active) | 97.4% (active) | 96.8% (active) | 97% (active) | 79.8% (active) | 97.5% (active) |
| C/C(=C\C(C)(C)c1ccccc1)c1ccccc1 | -14.9% | -31.6% | -3.75% | -8.35% | 9.2% | -25.1% |
| CN(C)CC(CN(C)C)C(=O)C(C)(C)C | 9.45% | -1.95% | 22.7% | -7.7% | 7.8% | 13.8% |
| CCC1SCC(=O)N1c1nncs1 (configuration not stated) | 4.75% | 18.9% | 4.55% | -8.6% | 2.75% | 2.95% |
| Cc1cc2c(=O)cc(-c3ccc(C(=O)O)cc3)oc2c(C(=O)O)c1C | 7.1% | 4.3% | 22.8% | 29.8% | 5.7% | 10.5% |
| O=C(O)CC1CCCc2ccccc2C1CC(=O)O (configuration not stated) | 5.25% | -4.3% | 10.4% | 8.8% | 6.85% | 7.4% |
